Article PMC13541613, “GHT-SELEX demonstrates unexpectedly high intrinsic sequence specificity and complex DNA binding of many human transcription factors”

Experiments:
ZNF721 full-length = ZNF721 full-length (Homo sapiens, UniProt Q8TF20-2 1-923); assay: HT-SELEX; 20 mM HEPES pH 7, 140 mM KCl, 5 mM NaCl, 1 mM K2HPO4, 2 mM MgSO4, 100 uM EGTA, ZnSO4, 0.1% Tween20; room temperature, 1 h; high values mean tight binding; conditions: protein: ivt; tags: eGFP (N-terminal); dsDNA, one strand shown
Outline: (§1)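 The binding signal is a relative k-mer count in selected reads, and higher values mean tighter binding. To obtain these reads, bead-bound tagged transcription factor (full-length or DNA-binding-domain fragment, produced in HEK293 lysate or cell-free extract) was mixed with a randomized 40-base DNA library for 1 h at room temperature in low-stringency HEPES/KCl buffer with Tween20. Bound DNA was recovered by washing and heat elution, PCR-amplified through successive cycles and sequenced on Illumina (~3 million 60 bp reads per sample).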

ZNF721 DBD2 = ZNF721 DBD2 (Homo sapiens, UniProt Q8TF20-2 395-923); assay: as above; conditions: protein: ivt; tags: eGFP (N-terminal); dsDNA, one strand shown
ZNF721 DBD2, sequence (Q8TF20 383-911): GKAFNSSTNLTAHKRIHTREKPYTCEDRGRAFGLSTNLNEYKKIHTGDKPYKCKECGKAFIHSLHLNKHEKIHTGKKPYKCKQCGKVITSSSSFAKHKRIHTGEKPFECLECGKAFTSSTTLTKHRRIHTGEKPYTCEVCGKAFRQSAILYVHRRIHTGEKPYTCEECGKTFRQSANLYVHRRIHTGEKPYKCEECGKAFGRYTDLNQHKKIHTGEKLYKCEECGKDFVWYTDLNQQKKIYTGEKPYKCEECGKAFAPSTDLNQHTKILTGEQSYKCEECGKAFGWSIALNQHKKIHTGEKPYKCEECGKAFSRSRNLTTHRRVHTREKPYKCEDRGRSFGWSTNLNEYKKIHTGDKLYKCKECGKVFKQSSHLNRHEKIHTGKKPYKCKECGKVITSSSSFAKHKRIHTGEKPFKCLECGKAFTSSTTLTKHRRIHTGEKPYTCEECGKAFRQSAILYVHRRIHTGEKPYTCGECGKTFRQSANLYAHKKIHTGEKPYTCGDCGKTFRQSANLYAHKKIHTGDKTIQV
Outline: as §1

ZNF721 full-length, sequence (Q8TF20 other isoform, or with tags, fused parts or gaps): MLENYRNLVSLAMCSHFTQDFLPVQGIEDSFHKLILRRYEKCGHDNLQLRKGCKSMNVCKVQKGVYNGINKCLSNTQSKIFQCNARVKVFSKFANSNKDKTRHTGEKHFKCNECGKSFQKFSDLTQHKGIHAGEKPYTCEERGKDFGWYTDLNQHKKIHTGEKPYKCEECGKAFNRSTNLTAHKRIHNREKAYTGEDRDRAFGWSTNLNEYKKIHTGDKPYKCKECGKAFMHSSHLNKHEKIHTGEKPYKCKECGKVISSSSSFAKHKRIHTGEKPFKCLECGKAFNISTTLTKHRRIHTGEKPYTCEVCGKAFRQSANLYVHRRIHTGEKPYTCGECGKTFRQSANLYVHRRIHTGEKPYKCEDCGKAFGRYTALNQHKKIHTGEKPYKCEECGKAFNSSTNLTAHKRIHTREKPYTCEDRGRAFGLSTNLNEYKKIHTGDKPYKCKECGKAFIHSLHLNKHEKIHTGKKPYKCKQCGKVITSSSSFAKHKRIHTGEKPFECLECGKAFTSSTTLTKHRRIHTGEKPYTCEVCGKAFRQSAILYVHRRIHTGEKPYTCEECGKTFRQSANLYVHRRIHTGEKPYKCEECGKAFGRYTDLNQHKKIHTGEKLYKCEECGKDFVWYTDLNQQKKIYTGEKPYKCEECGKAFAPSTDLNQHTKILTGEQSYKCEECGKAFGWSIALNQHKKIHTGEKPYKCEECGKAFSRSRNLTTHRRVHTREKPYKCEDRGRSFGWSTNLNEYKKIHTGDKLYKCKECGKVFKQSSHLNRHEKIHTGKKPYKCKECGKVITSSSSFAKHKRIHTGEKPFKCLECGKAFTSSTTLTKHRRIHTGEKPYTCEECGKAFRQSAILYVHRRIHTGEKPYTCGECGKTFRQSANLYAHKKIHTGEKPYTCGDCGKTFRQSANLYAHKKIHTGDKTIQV

Sequence: CAAAAAACAG
- binding signal (ZNF721 full-length): 0.386 relative 10-mer count
- binding signal (ZNF721 DBD2): 0.495 relative 10-mer count

Sequence: AAAAGAACAG
- binding signal (ZNF721 full-length): 0.113 relative 10-mer count
- binding signal (ZNF721 DBD2): 0.0777 relative 10-mer count

Sequence: AAACAGTGTA
- binding signal (ZNF721 full-length): 0.179 relative 10-mer count
- binding signal (ZNF721 DBD2): 0.225 relative 10-mer count

Sequence: CAGAGTACCC
- binding signal (ZNF721 full-length): 0.125 relative 10-mer count
- binding signal (ZNF721 DBD2): 0.18 relative 10-mer count

Sequence: ACACTGCTTG
- binding signal (ZNF721 full-length): 0.107 relative 10-mer count
- binding signal (ZNF721 DBD2): 0.138 relative 10-mer count

Sequence: CAGTGTCTCC
- binding signal (ZNF721 full-length): 0.213 relative 10-mer count
- binding signal (ZNF721 DBD2): 0.552 relative 10-mer count

Sequence: CAGCATCTCC
- binding signal (ZNF721 full-length): 0.126 relative 10-mer count
- binding signal (ZNF721 DBD2): 0.214 relative 10-mer count

Sequence: AAAACAGGAT
- binding signal (ZNF721 full-length): 0.12 relative 10-mer count
- binding signal (ZNF721 DBD2): 0.133 relative 10-mer count

Sequence: AACAAACAGC
- binding signal (ZNF721 full-length): 0.119 relative 10-mer count
- binding signal (ZNF721 DBD2): 0.0709 relative 10-mer count

Sequence: AACAGTGTTG
- binding signal (ZNF721 full-length): 0.127 relative 10-mer count
- binding signal (ZNF721 DBD2): 0.327 relative 10-mer count

Sequence: AAAGAAACAG
- binding signal (ZNF721 full-length): 0.126 relative 10-mer count
- binding signal (ZNF721 DBD2): 0.119 relative 10-mer count

Sequence: AACAAAACAG
- binding signal (ZNF721 full-length): 0.206 relative 10-mer count
- binding signal (ZNF721 DBD2): 0.223 relative 10-mer count

Sequence: AACAGTGTAT
- binding signal (ZNF721 full-length): 0.129 relative 10-mer count
- binding signal (ZNF721 DBD2): 0.199 relative 10-mer count

Sequence: ACGCTGTTTC
- binding signal (ZNF721 full-length): 0.13 relative 10-mer count
- binding signal (ZNF721 DBD2): 0.199 relative 10-mer count

Sequence: AAACTAGCAT
- binding signal (ZNF721 full-length): 0.118 relative 10-mer count
- binding signal (ZNF721 DBD2): 0.175 relative 10-mer count

Sequence: AAACAAACAG
- binding signal (ZNF721 full-length): 0.143 relative 10-mer count
- binding signal (ZNF721 DBD2): 0.0858 relative 10-mer count

Sequence: CAGTGTTTCC
- binding signal (ZNF721 full-length): 0.252 relative 10-mer count
- binding signal (ZNF721 DBD2): 0.641 relative 10-mer count

Sequence: CAAAGCAGTG
- binding signal (ZNF721 full-length): 0.119 relative 10-mer count
- binding signal (ZNF721 DBD2): 0.198 relative 10-mer count

Sequence: AACAAAGCAG
- binding signal (ZNF721 full-length): 0.243 relative 10-mer count
- binding signal (ZNF721 DBD2): 0.29 relative 10-mer count

Sequence: AAAACAGTAC
- binding signal (ZNF721 full-length): 0.126 relative 10-mer count
- binding signal (ZNF721 DBD2): 0.166 relative 10-mer count

Sequence: AAACAGCGTT
- binding signal (ZNF721 full-length): 0.388 relative 10-mer count
- binding signal (ZNF721 DBD2): 0.648 relative 10-mer count

Sequence: ACAGCGTATC
- binding signal (ZNF721 full-length): 0.232 relative 10-mer count
- binding signal (ZNF721 DBD2): 0.371 relative 10-mer count

Sequence: AACAGCGTCT
- binding signal (ZNF721 full-length): 0.203 relative 10-mer count
- binding signal (ZNF721 DBD2): 0.347 relative 10-mer count

Sequence: AAACAGCACT
- binding signal (ZNF721 full-length): 0.14 relative 10-mer count
- binding signal (ZNF721 DBD2): 0.201 relative 10-mer count

Sequence: AACAGCATAC
- binding signal (ZNF721 full-length): 0.51 relative 10-mer count
- binding signal (ZNF721 DBD2): 0.709 relative 10-mer count

Sequence: AAACAGCATA
- binding signal (ZNF721 full-length): 0.56 relative 10-mer count
- binding signal (ZNF721 DBD2): 0.657 relative 10-mer count

Sequence: AAGCAGCGTC
- binding signal (ZNF721 full-length): 0.112 relative 10-mer count
- binding signal (ZNF721 DBD2): 0.133 relative 10-mer count

Sequence: AAAACAGTGC
- binding signal (ZNF721 full-length): 0.121 relative 10-mer count
- binding signal (ZNF721 DBD2): 0.195 relative 10-mer count

Sequence: AAACAGGGGT
- binding signal (ZNF721 full-length): 0.106 relative 10-mer count
- binding signal (ZNF721 DBD2): 0.153 relative 10-mer count

Sequence: AGCAGTGTTG
- binding signal (ZNF721 full-length): 0.13 relative 10-mer count
- binding signal (ZNF721 DBD2): 0.223 relative 10-mer count

Sequence: ACAAAAACAG
- binding signal (ZNF721 full-length): 0.13 relative 10-mer count
- binding signal (ZNF721 DBD2): 0.173 relative 10-mer count

Sequence: AACACTGCTT
- binding signal (ZNF721 full-length): 0.388 relative 10-mer count
- binding signal (ZNF721 DBD2): 0.495 relative 10-mer count

Sequence: AAAAACAGGG
- binding signal (ZNF721 full-length): 0.283 relative 10-mer count
- binding signal (ZNF721 DBD2): 0.337 relative 10-mer count

Sequence: AAAAACAGAA
- binding signal (ZNF721 full-length): 0.108 relative 10-mer count
- binding signal (ZNF721 DBD2): 0.0718 relative 10-mer count

Sequence: CTGTTTTTTA
- binding signal (ZNF721 full-length): 0.204 relative 10-mer count
- binding signal (ZNF721 DBD2): 0.282 relative 10-mer count

Sequence: ACAGCATACC
- binding signal (ZNF721 full-length): 0.516 relative 10-mer count
- binding signal (ZNF721 DBD2): 0.692 relative 10-mer count

Sequence: AAACAGGATA
- binding signal (ZNF721 full-length): 0.111 relative 10-mer count
- binding signal (ZNF721 DBD2): 0.121 relative 10-mer count

Sequence: AACAGCATCC
- binding signal (ZNF721 full-length): 0.117 relative 10-mer count
- binding signal (ZNF721 DBD2): 0.1 relative 10-mer count

Sequence: AAAAACTAGC
- binding signal (ZNF721 full-length): 0.103 relative 10-mer count
- binding signal (ZNF721 DBD2): 0.135 relative 10-mer count

Sequence: CAGTGTTGCC
- binding signal (ZNF721 full-length): 0.253 relative 10-mer count
- binding signal (ZNF721 DBD2): 0.686 relative 10-mer count

Sequence: CAGGGTTTCC
- binding signal (ZNF721 full-length): 0.162 relative 10-mer count
- binding signal (ZNF721 DBD2): 0.368 relative 10-mer count

Sequence: CAAAGCAGCG
- binding signal (ZNF721 full-length): 0.114 relative 10-mer count
- binding signal (ZNF721 DBD2): 0.158 relative 10-mer count

Sequence: CGAAAAACAG
- binding signal (ZNF721 full-length): 0.174 relative 10-mer count
- binding signal (ZNF721 DBD2): 0.222 relative 10-mer count

Sequence: ACAGCGTTTC
- binding signal (ZNF721 full-length): 0.253 relative 10-mer count
- binding signal (ZNF721 DBD2): 0.448 relative 10-mer count

Sequence: AAACAGAGTA
- binding signal (ZNF721 full-length): 0.198 relative 10-mer count
- binding signal (ZNF721 DBD2): 0.22 relative 10-mer count

Sequence: AAAAAAACAG
- binding signal (ZNF721 full-length): 0.967 relative 10-mer count
- binding signal (ZNF721 DBD2): 0.753 relative 10-mer count

Sequence: ACAGTGTATC
- binding signal (ZNF721 full-length): 0.137 relative 10-mer count
- binding signal (ZNF721 DBD2): 0.202 relative 10-mer count

Sequence: AAAAACAGTG
- binding signal (ZNF721 full-length): 0.406 relative 10-mer count
- binding signal (ZNF721 DBD2): 0.517 relative 10-mer count

Sequence: ATAAAAACAG
- binding signal (ZNF721 full-length): 0.11 relative 10-mer count
- binding signal (ZNF721 DBD2): 0.148 relative 10-mer count

Sequence: CAGTGTATCC
- binding signal (ZNF721 full-length): 0.208 relative 10-mer count
- binding signal (ZNF721 DBD2): 0.401 relative 10-mer count

Sequence: ATAAAACAGC
- binding signal (ZNF721 full-length): 0.158 relative 10-mer count
- binding signal (ZNF721 DBD2): 0.214 relative 10-mer count

Sequence: AAAACTAGCA
- binding signal (ZNF721 full-length): 0.127 relative 10-mer count
- binding signal (ZNF721 DBD2): 0.173 relative 10-mer count

Sequence: AAAACAGCGC
- binding signal (ZNF721 full-length): 0.17 relative 10-mer count
- binding signal (ZNF721 DBD2): 0.225 relative 10-mer count

Sequence: AAAACAGTGT
- binding signal (ZNF721 full-length): 0.495 relative 10-mer count
- binding signal (ZNF721 DBD2): 0.712 relative 10-mer count

Sequence: AGAGTACCCA
- binding signal (ZNF721 full-length): 0.112 relative 10-mer count
- binding signal (ZNF721 DBD2): 0.123 relative 10-mer count

Sequence: AAAAACAGCA
- binding signal (ZNF721 full-length): 0.778 relative 10-mer count
- binding signal (ZNF721 DBD2): 0.785 relative 10-mer count

Sequence: AAAAAACAGA
- binding signal (ZNF721 full-length): 0.261 relative 10-mer count
- binding signal (ZNF721 DBD2): 0.219 relative 10-mer count

Sequence: CGCTGTTTTC
- binding signal (ZNF721 full-length): 0.221 relative 10-mer count
- binding signal (ZNF721 DBD2): 0.356 relative 10-mer count

Sequence: AAAACAGCAC
- binding signal (ZNF721 full-length): 0.279 relative 10-mer count
- binding signal (ZNF721 DBD2): 0.306 relative 10-mer count

Sequence: AAACGAACAG
- binding signal (ZNF721 full-length): 0.126 relative 10-mer count
- binding signal (ZNF721 DBD2): 0.0771 relative 10-mer count

Sequence: CAAAAACAGC
- binding signal (ZNF721 full-length): 0.163 relative 10-mer count
- binding signal (ZNF721 DBD2): 0.251 relative 10-mer count

Sequence: AACAGCATAT
- binding signal (ZNF721 full-length): 0.118 relative 10-mer count
- binding signal (ZNF721 DBD2): 0.181 relative 10-mer count
